# Test results from the supplement of paper PMC12282887.
# ± gives the standard deviation of the averaged measurements.
# Assays:
# Experiment in all cases: promoter activity interaction Z-score (Lux/OD deviation from empty-vector control); higher = stronger promoter induction by the compound
# [1] = test system: E. coli BW25113 acrABp lux reporter
# Procedure, shortened: (§1)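 Four 1:2 dilutions of each compound were tested in biological duplicates on E. coli BW25113 carrying low-copy luxCDABE promoter reporters, either wild type or deleted for one of three genes. Cultures of 40 µl LB Lennox in 384-well plates were kept at 37°C and read for OD600 and luminescence every 30 min for 12 h. Integration windows were 0–8 h for wild type and 1–9 h for deletion strains, and wells under 10% of the median growth value were discarded. The score is a Z-transformed residual of growth-normalised luminescence relative to a control fit.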
# [2] = test system: E. coli BW25113 micFp lux reporter
# Procedure, shortened: as §1
# [3] = test system: E. coli BW25113 ompFp lux reporter
# Procedure, shortened: as §1
# [4] = test system: E. coli BW25113 robp lux reporter
# Procedure, shortened: as §1
# [5] = test system: E. coli BW25113 soxSp lux reporter
# Procedure, shortened: as §1
# [6] = test system: E. coli BW25113 tolCp lux reporter
# Procedure, shortened: as §1
# [7] = 12.9 µg/ml, genetic background: wild type
# [8] = 12.9 µg/ml, genetic background: ΔmarA
# [9] = 12.9 µg/ml, genetic background: Δrob
# [10] = 12.9 µg/ml, genetic background: ΔsoxS
# [11] = 25.8 µg/ml, genetic background: wild type
# [12] = 25.8 µg/ml, genetic background: ΔmarA
# [13] = 25.8 µg/ml, genetic background: Δrob
# [14] = 25.8 µg/ml, genetic background: ΔsoxS
# [15] = 51.6 µg/ml, genetic background: wild type
# [16] = 51.6 µg/ml, genetic background: ΔmarA
# [17] = 51.6 µg/ml, genetic background: Δrob
# [18] = 51.6 µg/ml, genetic background: ΔsoxS
# [19] = 103.1 µg/ml, genetic background: wild type
# [20] = 103.1 µg/ml, genetic background: ΔmarA
# [21] = 103.1 µg/ml, genetic background: Δrob
# [22] = 103.1 µg/ml, genetic background: ΔsoxS
smiles,measurement,setting,value
CC(C)Cc1ccc(C(C)C(=O)O)cc1 (stereo unspecified) [Ibuprofen],promoter activity interaction Z-score,[1]; [7],0.434 ± 0.3
same,promoter activity interaction Z-score,[1]; [8],-0.569 ± 0.69
same,promoter activity interaction Z-score,[1]; [9],0.0303 ± 0.11
same,promoter activity interaction Z-score,[1]; [10],0.455 ± 0.63
same,promoter activity interaction Z-score,[1]; [11],0.485 ± 0.088
same,promoter activity interaction Z-score,[1]; [12],0.667 ± 0.1
same,promoter activity interaction Z-score,[1]; [13],-0.156 ± 0.0041
same,promoter activity interaction Z-score,[1]; [14],-0.0442 ± 0.022
same,promoter activity interaction Z-score,[1]; [15],0.366 ± 0.24
same,promoter activity interaction Z-score,[1]; [16],-0.62 ± 0.53
same,promoter activity interaction Z-score,[1]; [17],0.236 ± 0.13
same,promoter activity interaction Z-score,[1]; [18],0.0533 ± 0.45
same,promoter activity interaction Z-score,[1]; [19],0.11 ± 0.073
same,promoter activity interaction Z-score,[1]; [20],2.18 ± 0.32
same,promoter activity interaction Z-score,[1]; [21],-0.393 ± 0.093
same,promoter activity interaction Z-score,[1]; [22],-0.205 ± 0.13
same,promoter activity interaction Z-score,[2]; [7],0.145 ± 0.18
same,promoter activity interaction Z-score,[2]; [8],-0.00146 ± 0.055
same,promoter activity interaction Z-score,[2]; [9],-0.209 ± 0.0032
same,promoter activity interaction Z-score,[2]; [10],0.214 ± 0.16
same,promoter activity interaction Z-score,[2]; [11],0.384 ± 0.26
same,promoter activity interaction Z-score,[2]; [12],0.0835 ± 0.1
same,promoter activity interaction Z-score,[2]; [13],-0.0551 ± 0.11
same,promoter activity interaction Z-score,[2]; [14],0.0794 ± 0.022
same,promoter activity interaction Z-score,[2]; [15],-0.0155 ± 0.081
same,promoter activity interaction Z-score,[2]; [16],0.0304 ± 0.18
same,promoter activity interaction Z-score,[2]; [17],-0.00979 ± 0.056
same,promoter activity interaction Z-score,[2]; [18],0.259 ± 0.28
same,promoter activity interaction Z-score,[2]; [19],0.239 ± 0.31
same,promoter activity interaction Z-score,[2]; [20],-0.0514 ± 0.092
same,promoter activity interaction Z-score,[2]; [21],-0.0741 ± 0.16
same,promoter activity interaction Z-score,[2]; [22],0.193 ± 0.12
same,promoter activity interaction Z-score,[3]; [7],0.335 ± 0.31
same,promoter activity interaction Z-score,[3]; [8],0.335 ± 0.075
same,promoter activity interaction Z-score,[3]; [9],-0.132 ± 0.56
same,promoter activity interaction Z-score,[3]; [10],0.513 ± 0.44
same,promoter activity interaction Z-score,[3]; [11],0.726 ± 0.49
same,promoter activity interaction Z-score,[3]; [12],1.13 ± 1.1
same,promoter activity interaction Z-score,[3]; [13],0.704 ± 0.75
same,promoter activity interaction Z-score,[3]; [14],-0.184 ± 0.45
same,promoter activity interaction Z-score,[3]; [15],0.353 ± 0.34
same,promoter activity interaction Z-score,[3]; [16],0.469 ± 0.28
same,promoter activity interaction Z-score,[3]; [17],0.418 ± 0.24
same,promoter activity interaction Z-score,[3]; [18],0.0995 ± 0.085
same,promoter activity interaction Z-score,[3]; [19],0.349 ± 0.46
same,promoter activity interaction Z-score,[3]; [20],1.78 ± 0.81
same,promoter activity interaction Z-score,[3]; [21],0.954 ± 1.3
same,promoter activity interaction Z-score,[3]; [22],-0.0643 ± 0.52
same,promoter activity interaction Z-score,[4]; [7],0.839 ± 0.9
same,promoter activity interaction Z-score,[4]; [8],0.214 ± 0.091
same,promoter activity interaction Z-score,[4]; [9],0.6 ± 0.66
same,promoter activity interaction Z-score,[4]; [10],0.59 ± 0.11
same,promoter activity interaction Z-score,[4]; [11],1.19 ± 0.31
same,promoter activity interaction Z-score,[4]; [12],2.36 ± 0.11
same,promoter activity interaction Z-score,[4]; [13],0.557 ± 0.45
same,promoter activity interaction Z-score,[4]; [14],-0.577 ± 0.45
same,promoter activity interaction Z-score,[4]; [15],0.25 ± 0.22
same,promoter activity interaction Z-score,[4]; [16],-0.675 ± 0.18
same,promoter activity interaction Z-score,[4]; [17],0.24 ± 0.11
same,promoter activity interaction Z-score,[4]; [18],-0.0538 ± 0.089
same,promoter activity interaction Z-score,[4]; [19],0.337 ± 0.38
same,promoter activity interaction Z-score,[4]; [20],0.9946 ± 0.0074
same,promoter activity interaction Z-score,[4]; [21],0.346 ± 0.75
same,promoter activity interaction Z-score,[4]; [22],0.183 ± 1.1
same,promoter activity interaction Z-score,[5]; [7],0.233 ± 0.39
same,promoter activity interaction Z-score,[5]; [8],-0.0514 ± 0.082
same,promoter activity interaction Z-score,[5]; [9],-0.201 ± 0.088
same,promoter activity interaction Z-score,[5]; [10],0.159 ± 0.065
same,promoter activity interaction Z-score,[5]; [11],0.503 ± 0.48
same,promoter activity interaction Z-score,[5]; [12],0.0892 ± 0.08
same,promoter activity interaction Z-score,[5]; [13],-0.0188 ± 0.046
same,promoter activity interaction Z-score,[5]; [14],-0.109 ± 0.058
same,promoter activity interaction Z-score,[5]; [15],0.0184 ± 0.19
same,promoter activity interaction Z-score,[5]; [16],-0.0994 ± 0.11
same,promoter activity interaction Z-score,[5]; [17],0.111 ± 0.19
same,promoter activity interaction Z-score,[5]; [18],-0.0346 ± 0.014
same,promoter activity interaction Z-score,[5]; [19],-0.0139 ± 0.16
same,promoter activity interaction Z-score,[5]; [20],-0.0609 ± 0.081
same,promoter activity interaction Z-score,[5]; [21],-0.164 ± 0.23
same,promoter activity interaction Z-score,[5]; [22],-0.245 ± 0.15
same,promoter activity interaction Z-score,[6]; [7],-0.813 ± 0.87
same,promoter activity interaction Z-score,[6]; [8],0.0288 ± 1.6
same,promoter activity interaction Z-score,[6]; [9],-0.78 ± 0.64
same,promoter activity interaction Z-score,[6]; [10],-0.147 ± 0.44
same,promoter activity interaction Z-score,[6]; [11],0.563 ± 0.048
same,promoter activity interaction Z-score,[6]; [12],0.78 ± 1.2
same,promoter activity interaction Z-score,[6]; [13],-0.284 ± 1.6
same,promoter activity interaction Z-score,[6]; [14],-0.361 ± 0.24
same,promoter activity interaction Z-score,[6]; [15],-0.451 ± 0.093
same,promoter activity interaction Z-score,[6]; [16],-0.139 ± 0.2
same,promoter activity interaction Z-score,[6]; [17],0.442 ± 1.5
same,promoter activity interaction Z-score,[6]; [18],-0.22 ± 0.31
same,promoter activity interaction Z-score,[6]; [19],0.199 ± 1.1
same,promoter activity interaction Z-score,[6]; [20],0.757 ± 1.8
same,promoter activity interaction Z-score,[6]; [21],-0.377 ± 0.11
same,promoter activity interaction Z-score,[6]; [22],-0.341 ± 0.63
